Entries with a potency or affinity are not part of this list.
Target: Caspase-9 (Homo sapiens) (UniProt P55211)
Assay: inhibitors of purified CASP9 protease – biochemical, fluorescence, plate reader, cherry-picked samples, selectivity assay for caspase-6 inhibitor project, dose response (AID 743293)
Details: purified caspase-9, Z-LEHD-R110 cleavage fluorescence; series mostly up to 35 µM; activity change, negative = inhibition: at the top concentration;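 active = compounds lowering fluorescence with a fitted half-maximal concentration at or below a set limit tied to top dose; inconclusive = flat curve with 30 to 70% inhibition, or poor fit; inactive = the rest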

Sequence of Caspase-9 (Homo sapiens) (P55211 whole entry, looked up): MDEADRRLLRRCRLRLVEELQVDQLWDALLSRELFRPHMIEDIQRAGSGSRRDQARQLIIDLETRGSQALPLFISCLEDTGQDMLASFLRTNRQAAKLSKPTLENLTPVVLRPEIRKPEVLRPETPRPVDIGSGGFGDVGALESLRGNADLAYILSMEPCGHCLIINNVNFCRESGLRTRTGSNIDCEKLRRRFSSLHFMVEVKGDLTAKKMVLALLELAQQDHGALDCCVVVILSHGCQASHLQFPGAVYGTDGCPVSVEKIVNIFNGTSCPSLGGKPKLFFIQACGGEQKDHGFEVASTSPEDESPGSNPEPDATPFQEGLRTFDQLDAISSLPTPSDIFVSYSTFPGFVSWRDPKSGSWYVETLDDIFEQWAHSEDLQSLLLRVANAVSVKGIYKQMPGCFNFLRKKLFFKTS

Activity change, negative = inhibition, inactive:
Cc1oc2c(cc(NS(=O)(=O)c3ccc(C(C)C)cc3)c3ccccc32)c1C(=O)O 14.4%
O=S(=O)(O)c1cc(O)c2cc(Nc3ccccc3)ccc2c1 13%
CCOC(=O)c1sc2nc(OCCN3CCOCC3)cc(C)c2c1N 6.72%
COc1ccc(NC(=O)CN(C)C(=O)c2cccc(-n3cccc3)c2)cc1 1.4%
Oc1cc2c(cc1O)[C@H]1c3ccc(O)c(O)c3OC[C@@]1(O)C2 -2.83%
CCCN(C(=O)c1cccc(-n2cccc2)c1)c1c(N)n(Cc2ccccc2)c(=O)[nH]c1=O 12.4%
Cc1ccc(NC(=O)CN(C)C(=O)c2cccc(-n3cccc3)c2)cc1 2.92%
COc1ccc(C(=O)OCC(=O)Nc2ncc([N+](=O)[O-])s2)cc1OC -3.4%
CO[C@H]1CN(C)C(=O)c2cc(NC(C)=O)ccc2OC[C@@H](C)N(C(=O)CC2CC2)C[C@H]1C 26.4%
Oc1cc(O)cc(C=Cc2ccc(O)c(O)c2)c1 -0.042%
COc1ccc(NS(=O)(=O)c2ccc3c(c2)[C@H]2C=CC[C@H]2[C@@H](c2ccc(C(=O)O)cc2)N3)cc1 -9.07%
O=C1CN(C(=O)COC(=O)c2ccc([N+](=O)[O-])s2)c2ccccc2N1 1.28%
CCOC(=O)[C@H](Cc1c[nH]c2ccccc12)NC(=O)CN=[N+]=[N-] 14.2%
Cc1c(CCC(=O)O)c(=O)oc2c(C)c(OCc3ccccc3Cl)ccc12 2.99%
O=C(O)Cc1ccc(-n2cccc2)cc1 -10.5%
Cc1ccc(S(=O)c2ccc([N+](=O)[O-])c3nonc23)cc1 (centres undefined) -0.086%
Cc1cc(C=O)c(C)n1-c1ccc(Cl)c(C(=O)O)c1 7.2%
COc1cc(C)c2c(c1C=O)Oc1c(c(C)c(O)c3c1C(O)OC3=O)OC2=O (centres undefined) -7.48%
O=C(c1cccc(-n2cccc2)c1)N1CCN(S(=O)(=O)c2ccccc2)CC1 0.468%
CCCCN(C(=O)c1cccc(-n2cccc2)c1)c1c(N)n(Cc2ccccc2)c(=O)[nH]c1=O 16.8%
Cc1cc(C=O)c(C)n1-c1cc(C(=O)O)cc(C(=O)O)c1 0.218%
O=c1c(O)cccc2cc(O)c(O)c(O)c12 -7.42%
COc1cc(NCCCCC(C)N)c2nccc(C)c2c1 (centres undefined) 3.91%
[O-][n+]1onc2c1CCc1c-2nn(-c2ccccc2Cl)[n+]1[O-] 1.99%
CN(CC(=O)Nc1ccccc1Cl)C(=O)COC(=O)c1ccc([N+](=O)[O-])s1 -8.48%
CCOc1ccc2nc3cc(NCc4ccc(OC)cc4)ccc3c(N)c2c1 -6.35%
O=C(O)C1Nc2c(Cl)cc(Cl)c(Cl)c2C2C=CCC12 (centres undefined) 2.14%
CCCCNC(=O)c1nc(C2CCNCC2)oc1-c1cccc(C(F)(F)F)c1 6.78%
C/C(CC(=O)N1CCCC1)=N\NC(=O)c1cc2ccccc2cc1O 2.71%

— PubChem BioAssay AID743293 (Broad Institute, 2014)
